# Reference: PubChem BioAssay (Tox21)
# Values joined by “and” are separate entries in the source; they are usually repeats but may differ in a detail not shown here. Equal values may be shown once. Records with an inconclusive call do not appear. Entries that show only a call come without a potency. Where a structure was tested more than once in an assay, its records may differ in their call. Active and inactive are the calls of the source. The call rests on the fitted dose curve; in most records, active means well fitted cell-killing curve with a large enough effect in the repeat runs; inconclusive means weak or mixed curves, or effect the other way; inactive means no such curve, though single readings can be large or run the other way.
# Test: qHTS assay to identify small molecule antagonists of the thyroid receptor (TR) signaling pathway - cell viability counter screen (AID 743064); further: nearly all actives have a fitted effect of over 50% in size
# Conditions: GH3.TRE-Luc viability, CellTiter-Fluor, 24 h; series mostly up to 70.3 µM; activity change, negative = cytotoxic: at the top concentration
# Description: National Center for Advancing Translational Sciences [NCATS]
# NIH Chemical Genomics Center [NCGC]
# U.S. Environmental Protection Agency [EPA]
# National Institutes of Environmental Health Sciences [NIEHS]
# National Toxicology Program [NTP]
# U.S. Food and Drug Administration [FDA]
# Thyroid receptor (TR), a nuclear hormone receptor, plays an important role in development, proliferation, differentiation, metabolism, brain function, and cardiovascular system. […] To profile the Tox21 10K compound library in TR signaling, a cell-based GH3-TRE-Luc assay (GH3.TRE-Luc cell line, developed by the laboratory of Dr. Albertinka J. Murk, Wageningen University) was used to measure the inhibition of TR. GH3 (rat pituitary tumor) cells stably expressing a TR activity sensor consisting of two TR response elements and a luciferase reporter gene. The cytotoxicity of the Tox21 compound library against the GH3.TRE-Luc cell line was tested in parallel by measuring the cell viability using CellTiter-Fluor assay (Promega, Madison, WI) in the same wells.
# Tox21 Assay Protocol Summary:
# GH3.TRE-Luc cells were dispensed at 1500 cells/4 uL/well into 1536-well white solid bottom plates using a Multidrop Combi dispenser (Thermo Fisher Scientific Inc., Waltham, MA). After the assay plates were incubated at 37 C for 4 hours, 23 nL of library compound or DMSO controls was transferred to the assay plates by a pintool station (Kalypsys, San Diego, CA), followed by addition of 1 ul of T3 (1 nM, final concentration in the wells) to stimulate TR transactivation. The assay plates were incubated at 37 C for 23.5 h, and then 1 uL of CellTiter-Fluor reagent (Promega, Madision, WI) of measuring cytotoxicity was added to each well using a Bioraptr Flying Reagent Dispenser (FRD) workstation (Beckman Coulter, Indianapolis, IN, USA). The plates were incubated at 37C and 5% CO2 for additional 30 min, and fluorescence intensity was measured by a ViewLux plate reader (PerkinElmer, Shelton, CT).
# Potency means the concentration at half of the fitted maximal effect.
SMILES,"activity change, negative = cytotoxic",Potency
CN(C)NC(=O)CCC(=O)O,17.7% [at 95 µM] (inactive),–
c1ccc2c(c1)CCCC2,14.8% [at 95 µM] (inactive),–
CC12CC1(C)C(=O)N(c1cc(Cl)cc(Cl)c1)C2=O (stereo not given),-0.226% (inactive),–
CCCOC(=O)c1ccccc1C(=O)OCCC,-7.75% (inactive),–
CC(=O)/C=C/c1ccccc1,–,inactive
CNCC(O)c1ccc(O)cc1 (stereo not given),–,inactive
C=CC#N,15.7% (inactive),–
C=CC(=O)OCC(CC)CCCC (stereo not given),–,inactive
Nc1cccc(Cl)c1,10.1% (inactive),–
Cc1cc(O)ccc1Cl,–,inactive
N#CN=C(N)N,2.77% (inactive),–
CCOC(=O)CC(SP(=O)(OC)OC)C(=O)OCC (stereo not given),-5.31% (inactive),–
Cc1cccc(N)c1,–,inactive
CCNc1nc(Cl)nc(NC(C)C)n1,–,inactive
O=C(O)C1C(C(=O)O)C2(Cl)C(Cl)=C(Cl)C1(Cl)C2(Cl)Cl (stereo not given),–,inactive
C=CCN=C=S,–,inactive
CCOP(=S)(OCC)Oc1cc(C)nc(C(C)C)n1,–,inactive and 17.2 µM (active)
Oc1c(Br)cc(Br)cc1Br,–,inactive
O=P1(NCCCl)OCCCN1CCCl (stereo not given),–,inactive
CC(C)c1cccc(C(C)C)c1O,–,inactive

SMILES,"activity change, negative = cytotoxic",Potency
CCCCCCCCCCCCCCCCCC(=O)O,–,inactive
OC[C@@H](O)[C@H]1O[C@@H]2O[C@H](C(Cl)(Cl)Cl)O[C@@H]2[C@H]1O,–,inactive
CCSC(=O)N1CCCCCC1,–,inactive
Cc1ccc(N)cc1,–,inactive
O=C(O)C(Br)Br,–,inactive
Cl/C=C/Cl,–,inactive
CCOP(=S)(OCC)Oc1ccc([N+](=O)[O-])cc1,–,inactive
O=[N+]([O-])c1ccc(Cl)cc1,–,inactive
N#Cc1cccc(C#N)c1,16.4% (inactive),–
CN(C)C(=O)Cl,–,inactive
Cl[C@H]1OCCO[C@@H]1Cl,3.37% (inactive),–
Nc1ncc([N+](=O)[O-])s1,-1.79% (inactive),–
CNc1cnn(-c2cccc(C(F)(F)F)c2)c(=O)c1Cl,–,inactive
OCC(O)CCl (stereo not given),11.3% (inactive),–
N#Cc1ccccn1,4.45% (inactive),–
Nc1cc(Cl)cc(Cl)c1,-13.8% (inactive),–
Cc1cccc(N)c1C,–,inactive
O=C(O)COc1ccccc1,–,inactive
[N-]=[N+]=CC(=O)OC[C@H](N)C(=O)O,–,inactive
Cc1ccccc1N,–,inactive
